Whole data set: some 33,000 sequences, median “E-score (-0.5 to 0.5)” near -0.056, cut for the highest 2% near 0.38. What follows is part of a selection rich in the highest values, with near analogues and random picks from the rest.
What follows are sequences tested against Stb4 (UniProt P50104) (assay: PBM E-score (8-mer binding enrichment) (E-score (-0.5 to 0.5)); higher = stronger / more preferred TF binding). Conditions: protein concentration: 200 nM; construct: GST-DNA-binding domain.
Summary of the method: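 Full-length yeast transcription factors or their DNA-binding domains, GST-tagged and expressed with PURExpress, were applied at about 100-200 nM to universal all-10-mer Agilent arrays. These arrays had been made double-stranded by primer extension on fresh or once-stripped slides. Detection used fluorescent anti-GST, normalisation used masliner, and E-scores for ungapped eight-base words pooled with reverse complements came from the Universal PBM Analysis Suite.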

Sequence of UniProt P50104 (P50104 whole entry, the tested form may be a part): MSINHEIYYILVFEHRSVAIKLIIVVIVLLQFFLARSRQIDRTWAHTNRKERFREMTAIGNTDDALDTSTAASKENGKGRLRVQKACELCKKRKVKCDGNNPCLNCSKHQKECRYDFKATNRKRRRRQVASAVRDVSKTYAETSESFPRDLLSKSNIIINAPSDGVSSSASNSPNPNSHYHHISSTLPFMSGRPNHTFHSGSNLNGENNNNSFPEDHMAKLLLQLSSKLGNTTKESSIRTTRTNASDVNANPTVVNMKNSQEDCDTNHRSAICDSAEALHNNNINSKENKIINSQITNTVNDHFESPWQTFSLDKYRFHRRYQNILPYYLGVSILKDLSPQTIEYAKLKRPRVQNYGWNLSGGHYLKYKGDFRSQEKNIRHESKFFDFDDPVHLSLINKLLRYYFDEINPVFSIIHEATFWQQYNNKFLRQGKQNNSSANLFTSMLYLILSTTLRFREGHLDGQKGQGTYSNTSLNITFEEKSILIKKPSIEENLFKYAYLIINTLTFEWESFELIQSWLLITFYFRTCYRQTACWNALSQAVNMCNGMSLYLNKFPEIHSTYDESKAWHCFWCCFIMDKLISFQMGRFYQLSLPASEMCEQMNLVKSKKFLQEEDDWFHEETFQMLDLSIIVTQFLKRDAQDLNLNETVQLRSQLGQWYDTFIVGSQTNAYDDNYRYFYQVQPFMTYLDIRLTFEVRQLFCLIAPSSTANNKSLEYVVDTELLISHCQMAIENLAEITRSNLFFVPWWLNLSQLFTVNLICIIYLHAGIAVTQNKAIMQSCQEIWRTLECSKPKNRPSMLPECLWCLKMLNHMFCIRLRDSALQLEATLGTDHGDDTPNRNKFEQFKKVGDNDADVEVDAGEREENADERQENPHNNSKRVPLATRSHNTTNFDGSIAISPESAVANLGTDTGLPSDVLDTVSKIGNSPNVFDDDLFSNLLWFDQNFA

Sequence | PBM E-score
CGCCTGCC | -0.0366
AATTCCGC | 0.246
CGGTAAAA | 0.346
CACACCCG | 0.3
AGCATTGG | -0.12
GCCGACTA | 0.166
ACCTCGGG | 0.421
CGAGCCGC | 0.328
CTATTCCC | 0.0798
GTATCATA | -0.0852
AGTCGGAT | 0.429
CACCTGAG | -0.337
CTAGCCCC | -0.0513
GGTCCCGA | 0.39
ACTACTTG | -0.195
AGGCTCGA | -0.126
CTCCCAAG | -0.114
CGCCGAGA | 0.361
CAGTTCGA | -0.262
AGGTTCGG | 0.403
AAATTCCA | -0.0536
ATCAGCAC | -0.139
CGCCGATC | 0.241
TCCGCAGA | 0.0922
CGACCCGC | 0.173

Sequence | PBM E-score
ACTCCGAG | 0.395
AAAGGCGA | -0.0639
GTTCCGAA | 0.479
CGAGCGCG | 0.235
CTAACCGA | 0.401
ACTGAAAT | -0.18
GATCCTTA | -0.0996
CCGAGGAC | 0.371
ATTTATGG | -0.152
CCGGATCA | 0.383
CCATTGAC | -0.243
CATCCGAA | 0.476
AGGCTGGG | -0.236
AACCGCCG | 0.22
CCGAATCG | 0.405
GTGATGGA | -0.00596
ACGGCCAG | -0.124
ATTCGGCG | 0.333
CAGGGGCG | -0.182
CACCGAGA | 0.222
ACGGCTAG | 0.12
AGCGGAAC | 0.316
CTCATCTA | -0.116
AATCCGAC | 0.346
TATGCCAA | -0.209

Sequence | PBM E-score
CCGAGAGA | 0.373
ATCAAATG | 0.129
GGGATCTA | 0.0821
TATGCCCA | -0.104
ACGAAAAC | 0.154
CGGTCGTA | 0.128
CCCGCCGA | 0.367
ACCGAGAT | 0.407
GGAGGAAC | -0.0445
AGCAACTC | -0.0301
CCACCGCG | -0.00158
CCGGAAAC | 0.394
CATCCGCA | 0.314
GTTCCCAA | -0.009
CCCGGATA | 0.429
CGTAAACA | 0.055
TCCGACGA | 0.386
ATTCGCAG | -0.152
AGCTTCGG | 0.395
CTTTGAGC | -0.151
GTCTATTA | -0.00563
GGGCCACA | -0.0749
ACCAGGCG | -0.159
ATAGCGGG | 0.0172
ACCCCGGA | 0.232

Sequence | PBM E-score
AACGAGCT | -0.256
GGGACCGA | 0.265
ACTGGTAG | -0.226
TGGATCAA | -0.243
ACATCCAG | -0.261
CGGGAAGA | 0.401
ACAGATTG | -0.0283
ATCTAACA | -0.00015
AGTCCGGC | 0.0945
GTGCCAGA | -0.31
CCACCCGA | 0.379
GTCGGATA | 0.463
AGCTGGAT | -0.0862
GTCGGGAA | 0.377
CCGCAGTC | 0.112
ATCCGACA | 0.442
TAGTGAAA | -0.178
ACCCCATC | -0.109
AATACAGT | -0.194
ACAATCTG | -0.064
AGGAATTA | 0.0103
AAGTCGGA | 0.372
AGCGGAAA | 0.333
AGGGTAGA | -0.166
AAATCCGT | 0.186

Sequence | PBM E-score
ACGTTCCA | -0.0774
AGGCTAGC | -0.217
GGGAATCA | 0.0543
GACAAAAC | -0.0388
CAAGCGAG | 0.0404
CTAATCGA | -0.105
TATACCGA | 0.383
GCCACCGC | -0.0977
CTATCGGA | 0.423
CATCCGAC | 0.455
AGATCCCG | 0.407
CGTGCCGC | 0.0918
CTTAAAAA | -0.232
ACGAGGTA | -0.0352
CGTTCAGC | -0.00077
CCGTTCCC | 0.273
AGCCAAGA | -0.22
CATCGGAC | 0.259
TACGAACA | -0.191
CAGTGTGG | -0.271
TAGCCAAA | 0.0424
TGATATCA | -0.281
ACCCCTAT | -0.143
ACTTGGTA | -0.265
GGGAAAGA | -0.0458

Sequence | PBM E-score
AGACGGAC | -0.0259
AATCGGCC | 0.191
GGACGGAA | 0.328
AGTGATAG | -0.33
GCCGACCA | 0.207
TAGTCGCA | -0.0285
CTATCCAA | -0.268
ATTCCGGG | 0.353
CGCTCGTC | -0.19
AACGAGAT | 0.0091
AATTCTTA | -0.0318
GGGAACGA | 0.0562
ACCTGCAC | -0.0938
ATGTGCCC | -0.048
GATGCGGC | 0.0547
ATCTCCGC | 0.151
GTAAGCAC | -0.144
CGGGCCGA | 0.435
CAGCTTTC | -0.0811
CTCAGTGC | -0.109
GCGTCTGA | -0.15
TCTTCCAA | -0.0347
ATCCGGTC | 0.302
CAGAGAAA | -0.173
TATTCCGA | 0.462

Sequence | PBM E-score
GCGAATCC | -0.0095
ACGTTCCC | 0.11
ATTTAAAT | -0.101
GAAGTGTA | -0.107
ACGTCGGG | 0.349
ATCGGGTC | 0.325
AACATCCG | 0.45
GACGAGGC | -0.0506
CCCCATCA | -0.137
GGTCGGTA | 0.223
ACCTCGGC | 0.415
ACAGGACA | -0.0558
TGGATACA | -0.147
AGATCCCT | -0.226
AATCTTGC | -0.0133
AGCTCGGC | 0.412
CTCTCGAC | -0.293
CGGAAGAA | 0.406
ACGCTACC | 0.00891
CAGCATCC | 0.121
GCTCGTAC | -0.0377
CGGGTACC | 0.312
ATTGGTTC | 0.0474
ATCGGATG | 0.451
CATGTTCC | 0.115

Sequence | PBM E-score
ACGAGCGC | -0.0806
ATCGACGC | -0.126
AGATCCGA | 0.477
CGGATCTA | 0.391
ATACGAAT | -0.0803
ATCGGCTA | 0.403
AGCTCATA | -0.0221
CCGAAATA | 0.401
AGCCATTA | 0.0954
GCGAGAAC | -0.021
GTAGTTCA | 0.0756
ACTTCGAA | -0.167
CATTTCCG | 0.421
TCCGAGCA | 0.458
CCCGGAAG | 0.417
TGTAAGAA | 0.101
CTTCCGGA | 0.396
GCCGAAGA | 0.362
CGCTCGTA | -0.176
AGACCCGA | 0.419
ATCATCCA | -0.121
ATCCTCTG | -0.208
AAATTCGC | 0.0337
GTTGCCCA | -0.0723
ATTTTCCG | 0.424

Sequence | PBM E-score
GAGGAATC | -0.07
CGGACAAG | 0.138
CCGATACG | 0.307
CCCATAGC | -0.0731
CCTCCGAG | 0.4
GCCCGAGA | 0.352
GGCCTAAA | -0.102
AACCCTCA | -0.148
AACAAGAG | -0.186
ATCTTGTA | -0.0999
GCATAGCC | -0.0533
ATCTTCGC | 0.016
ACGAGCTA | -0.221
ACCCGGGA | 0.378
AATAGGAG | -0.317
AACTTAGT | 0.0161
CGATTAAG | -0.128
GAGAAGAA | 0.0753
CCGGCCCG | 0.392
CCCCCGAA | 0.297
CTCGAATC | -0.207
TCGAGCAA | -0.141
AATCGAAT | 0.00368
CGCTGAAC | 0.00896
AGGAGTCG | -0.142

Sequence | PBM E-score
CCTCCCCA | -0.0256
AGATGAAC | -0.0339
CGCACCAC | -0.0216
ATATTGGA | -0.0099
ACGAACTA | -0.194
ATGAAAAT | 0.0835
AGACTGGC | -0.17
ACATCCGT | 0.348
TGGCTAAA | 0.0298
CTGAGAGC | -0.138
GCCCGAAC | 0.262
CATCACCC | 0.123
CTCGGCTA | 0.472
CAGACGAA | 0.0157
GTCGTCCA | -0.096
ACTATCGG | 0.236
GCGGGGGA | 0.0109
CTACTTGC | 0.104
ACCGGAGG | 0.228
GCGAGAAA | -0.00939
CCACCCGC | 0.194
CACGCCAG | -0.0642
CCGGCACA | 0.307
ACCCGACT | 0.33
CCCAGAGC | -0.299

Sequence | PBM E-score
CAGAGCCG | 0.237
TATCCTGA | -0.0875
ACACTGCG | 0.00398
CTGATCCA | -0.0972
CCGAGACA | 0.372
GCACGGAA | 0.327
CGGAATAA | 0.384
CACGTGTA | -0.0718
ACGGAAGG | 0.313
GCTCGGGA | 0.464
ACCTAAAG | -0.0577
CATCAGGC | -0.149
CTTCGGGA | 0.439
CACTTGAG | -0.265
GTATCCCA | -0.0937
AATGCAGC | -0.19
GCGCCGAA | 0.388
ATGGGCTA | -0.084
ACGGATCA | 0.325
CACATCCC | 0.187
AAGTGCGG | 0.226
ATTAACCA | -0.136
CGAACGGA | 0.327
ATTCGGAG | 0.324
CCGGAACG | 0.424

Sequence | PBM E-score
CAGGAAAG | -0.2
CTCGAGGA | -0.188
AATCCGAG | 0.407
CACGAAAA | -0.0798
TCTGCAAA | -0.122
GCGGAAAA | 0.332
ATGACGGA | 0.217
CCAACTTA | -0.00182
CCAAACAG | -0.345
GGGGAATA | -0.0405
GCATCCGA | 0.466
CCGAACTA | 0.395
CCGGATAA | 0.452
CGAACCGC | 0.0494
TAACCGAA | 0.431
ACGGCTAA | 0.264
CCGGGATC | 0.384
ATATCCGA | 0.482
CATCCGTC | 0.308
CATATCCG | 0.403
CCGAGTAA | 0.345
AAGTCGGG | 0.306
TCGCGTAA | 0.0292
GTACCCGA | 0.437
GCCCGAGC | 0.316

Sequence | PBM E-score
GCGGGAGA | 0.227
CGGATACA | 0.433
GTTTCCCA | -0.0576
CTGAGGGA | -0.284
ATTCCGGC | 0.354
AATGTGAT | -0.15
GCGGCCGA | 0.217
AGGATCGA | 0.00545
GATTCAGA | -0.121
TATGAAGA | -0.0238
GGGAAGTA | 0.184
AGTAAGCG | -0.0174
GAGTCGGA | 0.387
CTCGGCAG | 0.444
CTCCGGAG | 0.304
ATACCCTG | -0.0928
ACAAACCC | 0.0864
AAGGGAGC | -0.0979
CGGACAGA | 0.129
CTAGGCAG | -0.169
AAGTGCAG | -0.212
AGATCTGG | -0.188
CGACTCAC | 0.0516
AACGGCAT | 0.232
CCCGTCGC | -0.00272

Sequence | PBM E-score
TCCTAGGA | -0.093
CGACTCGC | -0.0581
CAGGAGCA | -0.163
GAACGGAA | 0.346
AGTGCCGG | 0.301
ACCGGATA | 0.388
ATCCCGAG | 0.439
ATACCGAC | 0.167
CGTTCCTA | -0.00632
CGGAAGGA | 0.397
GCGAGTGA | -0.0567
GAGATCTA | -0.103
CCCGTCGG | 0.386
ATCGGGTA | 0.419
ACCGGGAA | 0.335
CCCGAGGC | 0.388
CGGGTAGC | 0.37
GAATACCC | 0.341
CTTCCTCA | -0.208

Reference: the supplement of paper PMC3334620
